# WRN helicase inh – WRN helicase (human) inhibition. AID 651768. WRN helicase unwinding, fluorescent forked duplex, kinetic. Potency, µM (doses to about 114 µM), for inactives: top-dose activity change, negative = inhibition, most hits filed as inhibitors. 360,000 tested, 0.46% active. Q14191; also: potency is read from the fitted curve at half-maximal effect; % is scaled to controls: 0 for no effect and ±100 for the full control effect; nearly all actives have a fitted effect of over 55% in size
#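 Primary qHTS, 1536-well format. 20 nM WRN + compound, 15 min RT; start with 100 nM forked fluorophore/quencher duplex, 2 mM ATP (final); kinetic read ex 525/em 598 nm.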
# Pol eta inh – DNA polymerase eta (human) inhibition; recombinant Pol eta, fluorescent DNA replication assay; 390,000 tested, 1.2% active; Potency, µM (series often up to 114 µM), for inactives: top-dose activity change, negative = inhibition, hits mostly inhibitors; Q9Y253; also: potency is read from the fitted curve at half-maximal effect; % is scaled to controls: 0 for no effect and ±100 for the full control effect
#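 Pol eta (10 nM) was preincubated with compounds for 15 min at room temperature, after which fluorescent replication substrate (50 nM final) was added to start the reaction. Fluorescence was read kinetically at 0 and 10 min.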
# Pol kappa inh – blocks human DNA polymerase kappa activity; AID 588579; Q9UBT6; 400,000 tested, 0.53% active; purified Pol kappa, fluorescent DNA synthesis assay, 10 min; Potency, µM (doses to about 107 µM), without a hit: at the top dose activity, negative = inhibition, most hits filed as inhibitors; also: potency is read from the fitted curve at half-maximal effect; % is scaled to controls: 0 for no effect and ±100 for the full control effect
#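 Activity was followed as the change in fluorescence between reads at 0 and 10 min after starting the reaction with 50 nM substrate. Beforehand, 10 nM polymerase had been preincubated with compound for 15 min at room temperature.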
# PI5P4K alpha inh – blocks human PI5P4K alpha kinase activity. P48426. PI5P4Kalpha enzyme, ADP-Glo luminescence, 60 min; active compounds read low. max response, %. 330,000 tested, 1.2% active; active = max response of -50% or lower; inconclusive = between -30% and -50%; inactive = -30% or higher; also: value at the top dose of about 77 µM; % is scaled to controls: 0 for no effect and ±100 for the full control effect
# Target sequence (P48426 whole entry, looked up): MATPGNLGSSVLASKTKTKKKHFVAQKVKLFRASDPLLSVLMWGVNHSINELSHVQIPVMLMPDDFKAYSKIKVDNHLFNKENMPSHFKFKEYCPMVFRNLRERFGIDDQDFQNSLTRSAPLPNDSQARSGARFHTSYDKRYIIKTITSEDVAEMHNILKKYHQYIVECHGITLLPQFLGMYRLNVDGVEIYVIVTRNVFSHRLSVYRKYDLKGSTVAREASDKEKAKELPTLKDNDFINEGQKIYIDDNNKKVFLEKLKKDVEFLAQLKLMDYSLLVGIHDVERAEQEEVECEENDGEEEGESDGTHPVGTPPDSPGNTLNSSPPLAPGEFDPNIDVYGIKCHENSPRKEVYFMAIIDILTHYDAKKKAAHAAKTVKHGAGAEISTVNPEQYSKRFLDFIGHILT
#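 Luminescence from ADP-Glo served as readout of PI5P4Kalpha activity in a qHTS format. Reaction: enzyme, substrate, compound, ATP at 5 microM final, 60 min at RT.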
# Pol beta inh – blocks human DNA polymerase beta activity; Pol beta primer extension/strand displacement, fluorescence kinetic; Potency, µM (series often up to 114 µM), inactives show top-dose activity change, negative = inhibition, hits mostly inhibitors; 340,000 tested, 1.3% active; also: potency is read from the fitted curve at half-maximal effect; % is scaled to controls: 0 for no effect and ±100 for the full control effect
#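 Kinetic readout of DNA synthesis with strand displacement by Pol beta. Compound and 10 nM enzyme sit 15 min at room temperature; 50 nM substrate starts the reaction, read immediately and at 10 min.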
# POLI inh – DNA polymerase iota (human) inhibition | Pol iota fluorescent replication assay, 10 min | Potency, µM (doses to about 115 µM), for inactives: at the top dose activity, negative = inhibition, hits mostly inhibitors | 390,000 tested, 1% active; also: potency is read from the fitted curve at half-maximal effect
#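 Pol iota at 10 nM preincubated 15 min with compounds at room temperature; reaction started with fluorescent substrate, 50 nM final. Fluorescence read kinetically at 0 and 10 min; buffer-only wells as negative control.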
# ADP-Glo interf – ADP-Glo luciferase interference, PI5P4K counter-screen | shares compounds with PI5P4K alpha inh | ADP-Glo detection counter-screen, luciferase luminescence, no enzyme | Potency, µM (highest dose often 76.9 µM), inactives show at the highest dose activity change, negative = inhibition, actives largely listed as inhibitors | 1,100 tested, under 10 active
# Starred values were filed as active, the others as inactive; ? = inconclusive; / = no result shown; [ ] = another dose, or the depositor's remark. Hits are enriched below; roughly 2.8% of the tested compounds scored in any of these assays. Unless noted, calls follow the shape of the dose curve; as a rule, active = well fitted curve in the direction sought with a large enough effect; inconclusive = small, poorly fitted or top-dose-only effect, or another doubt; inactive = no such curve, though single readings can be large; an effect the other way counts as inactive or inconclusive.
SMILES,WRN helicase inh,Pol eta inh,Pol kappa inh,PI5P4K alpha inh,Pol beta inh,POLI inh,ADP-Glo interf
Clc1cccc(Cl)c1CNc1ccc(N2CCCC2)cc1,-10.2%[57.1 µM],-5.6%,-12.2%,-50.9*,1.3%,95.0%,-13.5%
COc1ccc(C2=NOC(C(=O)NCc3ccccn3)C2)cc1OC (stereo not given),-6.5%,4.5%,-7.8%,-52.8*,30.1%,27.4%,2.8%
O=C(COc1ccc(Br)cc1)Nc1ccc(C(=O)Nc2ccccc2C(=O)O)cc1,?,?,-3.1%,-58.3*,2.1%,69.7%,3.7%
O=C(CC1C(=O)NCCN1CC1CCCCC1)NCc1cc(F)ccc1F (stereo not given),-33.6%,-15.1%,2.5%,-63.4*,2.4%,59.5%,5.7%
O=C1NC(=O)/C(=C/c2cccc3ccccc23)S1,-10.4%,-4.5%,-14.2%,-27.9,15.8%,?,/
Cc1csc(NC(=O)CSc2nc3[nH]ncc3c(=O)[nH]2)n1,-2.4%,-17.2%,-7.8%,/,10.0%,27.4%,2.1%
CCOC(=O)CC(NC(=O)CCc1c(C)nc2c(-c3ccccc3)c(C)nn2c1C)c1ccc(C)cc1 (stereo not given),/,-18.4%,-4.9%,/,-1.2%,3.1%,/
O=C(COc1ccc2ccccc2c1)Nc1cccc(C(=O)Nc2ccccc2C(=O)O)c1,?,28.2µM*,-6.5%,-74.0*,10.4%,-6.1%,1.2%
Cc1ccc(-c2csc(N3CCN(c4cc5c(cc4Cl)nc(-c4ccncc4)n5CCN4CCCCC4)CC3)n2)cc1,-2.4%,-4.7%,-11.7%,-64.0*,9.2%,?,4.7%
CCOc1ccc(-n2c(=O)c3ccccc3c3ccccc3c2=O)cc1,?,-8.4%,-12.9%,13.2,-3.7%,41.6%,/
Cc1ccc(-c2cc3c(n2-c2ccc(C(=O)O)cc2)CCCC3=O)cc1,-20.5%,?,-5.5%,-78.1*,42.3%,-2.2%,-5.8%
CN(C)c1ccc(/C=C/c2nccc3ccccc23)cc1,/,/,-13.7%,/,/,21.1%,/
CC(C)C(NC(=O)C12CC3CC(CC(C3)C1)C2)C(=O)N/N=C/C1=C(N2CCOCC2)C(=C\c2cccc([N+](=O)[O-])c2)/CC1 (stereo not given),9.1%,-11.9%,-2.5%,2.9,-22.5%,20.6%,/
CC1=NN(c2nc(-c3ccc(Cl)cc3)cs2)C(=O)C1,?,44.7µM*,50.1µM*,-66.7*,35.5µM*,?,-7.6%
CNC(=S)N(Cc1cccs1)Cc1cc2cc(OC)ccc2[nH]c1=O,?,-3.6%,-3.4%,-50.8*,-11.9%,11.1%,1.4%
CCOc1ccccc1-n1c(SCC(=O)Nc2ccccc2C(=O)O)nc2ccccc2c1=O,-19.3%,2.8%,-8.8%,-57.5*,-6.7%,9.1%,-5.6%
Cc1ccc(C)c(C2=NNC(=NCc3ccccc3)SC2)c1,-24.7%,-12.0%,-2.6%,-65.5*,-20.3%,70.6%,-3.2%
CC(=O)NCCNC(=O)c1ccc(Cn2c(=O)[nH]c3ccsc3c2=O)cc1,1.3%,-23.6%,0.0%,-5.3,56.3%,20.5%,/
COc1ccc(Cl)cc1NC(=O)CSc1nc2sccc2c(=O)[nH]1,-20.7%,-29.4%,-16.1%,-53.5*,56.2µM*,3.0%,1.9%
CC(C)C1C(C#N)=C(N)Oc2n[nH]c(-c3ccccc3)c21 (stereo not given),0.0%,-10.1%,-6.2%,-15.5,-3.1%,13.8%,/
O=C(Oc1cc2oc(=O)cc(-c3ccccc3)c2cc1Cl)C1CCCCC1,-22.6%,-17.7%,-13.3%,-88.0*,-1.3%,-7.4%,-7.6%
N#Cc1cc2c(N)c(C(=O)Nc3ccccc3)sc2nc1N,/,/,/,/,-26.4%,/,/
CC(C)(N)C(=O)N[C@@H](Cc1cnc[nH]1)C(=O)N[C@H](Cc1ccc2ccccc2c1)C(=O)N[C@H](Cc1ccccc1)C(=O)N[C@@H](CCCCN)C(N)=O,/,/,10.6%[60.1 µM],/,/,/,/
CC(C)(C)[C@H]1C=C(C(=O)N2CCOCC2)O[C@@H](OCc2ccc(CO)cc2)C1,-2.6%,-2.1%,-1.5%,0.5,45.1%,?,3.2%
CSc1cccc(NC(=O)c2cnn3ccccc23)c1,-9.8%,-5.1%,-30.9%,-63.4*,4.7%,58.2%,-1.2%
SMILES,WRN helicase inh,Pol eta inh,Pol kappa inh,PI5P4K alpha inh,Pol beta inh,POLI inh,ADP-Glo interf
CCCN(C(=O)c1cc(-c2ccco2)nc2ccccc12)c1c(N)n(Cc2ccccc2)c(=O)[nH]c1=O,?,15.8µM*,-44.6%,-59.0*,/,20µM*,-3.8%
CCc1nc2ccc(C(=O)NCCc3ccco3)cc2nc1CC,-3.9%,-7.4%,-1.4%,-2.2,-2.9%,-20.4%,/
O=C(O)c1cccc(-n2cc(-c3cccc(C(F)(F)F)c3)cn2)c1,-6.9%,3.1%,-16.0%,-62.0*,0.9%,?,-4.0%
COc1ccccc1NC(=O)Cc1nnc(SCC(=O)Nc2ccccc2F)n1C,?,-15.8%,0.0%,-66.9*,0.4%,91.3%,-6.6%
COc1cccc2cc(C(C)N(CCCN3CCOCC3)C(=O)Nc3ccccc3)oc12 (stereo not given),1.5%,-9.2%,-1.4%,-1.9,2.4%,6.1%,0.3%
CC(C)C(=O)Nc1nnc(NC(=S)Nc2ccccc2)s1,-3.1%,-22.1%,6.8%,-55.9*,30.7%,96.0%,-8.5%
Cc1ccc2oc(-c3cccc(NC(=O)COc4ccc(Cl)cc4C)c3C)nc2c1,/,/,9.6%,/,/,15.8%,/
Nc1sc2c(c1C(=O)c1ccccc1)CCCC2,-8.8%,-7.7%,-6.4%,-50.6*,10.0%,15.9%,-6.5%
CC(C)C(=O)Nc1nnc(CCc2ccccc2)s1,0.8%,-6.0%,-19.9%,-50.5*,0.7%,-2.1%,-2.7%
CCOC(=O)c1c(C)[nH]c(CCC(=O)NCc2ccc(N(C)C)cc2)c1C,/,-6.5%,-5.7%[60.1 µM],/,9.6%,6.4%,/
CC(=O)c1cc(-c2ccccc2)n(CCC(=O)NC(C)c2ccccc2)c1C (stereo not given),/,-24.5%,-3.3%[60.1 µM],/,-28.7%,-11.5%,/
O=C(CSc1nc(=O)n(Cc2ccco2)c2c1CCC2)NCc1ccccc1,/,-20.1%,-3.7%[60.1 µM],/,2.2%,21.6%,/
Cc1c(C(=O)Nc2ccc3c(c2)OCCO3)sc2ncnc(N3CCCCC3C)c12 (stereo not given),-7.8%[57.1 µM],-25.0%,-3.3%,/,4.2%,7.2%,-3.4%
CCOC(=O)c1nnn(-c2ccccc2)c1C,0.4%,-8.8%,-4.4%,-0.3,-19.7%,-4.0%,-1.4%
COCCn1c(SCC(=O)Nc2cccc(S(N)(=O)=O)c2)nc2cc(Cl)ccc2c1=O,?,-1.1%,-4.6%,-63.0*,57.8%,51.1%,-3.4%
Nc1ccc(/C=C/c2cc(Cl)nc3ccccc23)cc1,/,/,3.2%,/,/,6.9%,/
Cc1cccc(C)c1NC(=O)C(c1ccc(C#N)cc1)n1c(=O)c(-c2ccco2)nc2ccccc21 (stereo not given),-3.3%,/,/,-52.8*,/,/,-1.5%
